Data as given in PubChem BioAssay (NCI).
Compounds without any hit were thinned out: in the full panel of roughly 83,000, 20% have a hit.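 Negative percent growth values reflect cell death: -40 means 40% of the cells present at the start died, and -100 means all died.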 Unmarked numbers belong to inactive results. The source made the active and inactive calls. The calls were made as follows: active = growth percent below 10; inactive = the rest.

Assays:
Test in all cases: NCI-60 one-dose screen, 48 h (100 = growth as untreated, 0 = no growth, -100 = all killed)
Conditions in all cases: 10 µM unless noted
HCT-15 colon = test system: HCT-15 colon
HT29 colon = test system: HT29 colon
SNB-75 CNS = test system: SNB-75 CNS
SNB-19 CNS = test system: SNB-19 CNS
U251 CNS = test system: U251 CNS
PC-3 prostate = test system: PC-3 prostate
SK-MEL-5 melanoma = test system: SK-MEL-5 melanoma
UACC-62 melanoma = test system: UACC-62 melanoma
LOX IMVI melanoma = test system: LOX IMVI melanoma
SK-MEL-28 melanoma = test system: SK-MEL-28 melanoma

Structure (SMILES) | growth (HCT-15 colon) | growth (HT29 colon) | growth (SNB-75 CNS) | growth (SNB-19 CNS) [%] | growth (U251 CNS) | growth (PC-3 prostate) | growth (SK-MEL-5 melanoma) | growth (UACC-62 melanoma) | growth (LOX IMVI melanoma) | growth (SK-MEL-28 melanoma)
COCCOc1ccc2ncc(C#Cc3cncc(C(=O)Nc4ccc(CN5CCN(C)CC5)c(C(F)(F)F)c4)c3)n2n1 | 0.122% (active) | 15.6% | 4.29% (active) | 18.1 | 37.9% | 35% | 67.4% | 31.5% | -88.9% (active) | -49.4% (active)
O=S1SC(c2ccccc2)=NN1c1cc(F)cc(F)c1 (stereo not given) | 28.7% | 98.9% | 74.9% | 49.8 | 20.3% | 13.3% | 50.4% | 29.1% | 38.1% | 46.4%
CC(C)=CCC[C@](C)(O)[C@H]1CC[C@]2(C)[C@@H]1CC[C@@H]1[C@@]3(C)CC[C@H](N)C(C)(C)[C@@H]3CC[C@]12C | 20.3% | 59.6% | 87.2% | 81.2 | 48.2% | 68.3% | 84.2% | 91% | -82.5% (active) | 108%
CCOC(=O)C1=C(C)NC(C)=C(C(=O)OC(C)C)C1c1cccc(C#N)c1 (stereo not given) | 99.1% | 108% | 84.5% | 101 | 100% | 87.2% | 99.6% | 93.3% | 95.2% | 105%
NC(=O)c1ncn2c(=O)n(CCF)nnc12 | 80.4% | 57.4% | 50.6% | 96.1 | 93.7% | 71.6% | 92.5% | 49.6% | 26.1% | 87%
CC(C)[C@H]1c2[nH]c3ccccc3c2C[C@H]2C(=O)N(CCCCCCC(=O)NO)CC(=O)N12 | 97.5% | 77.4% | 62.9% | 86.7 | 81% | 86% | 75% | 56.2% | 72.7% | 71.7%
Cc1ccc2c(n1)C(=O)C(Cl)=C(Nc1cc(C(F)(F)F)cc(C(F)(F)F)c1)C2=O | 6.82% (active) | 102% | 98.3% | 90.6 | 85.2% | 80.5% | 77% | 79.9% | 66.2% | 88.7%
COc1cccc2c1C=CC1(O2)Oc2cccc(OC)c2C=C1C (stereo not given) | 24.9% | 6.27% (active) | -8.19% (active) | 22.8 | 16.8% | 31.4% | 24.6% | 13.1% | 24.5% | 58.4%
NNc1nnc2nc(Nc3ccccc3)nc(Nc3ccc(S(N)(=O)=O)cc3)n12 | 100% | 108% | 90.6% | 102 | 105% | 103% | 101% | 95.8% | 97.3% | 106%
Brc1ccc2[nH]cc(-c3nn4cc(-c5nccs5)nc4s3)c2c1 | 10.2% | 40.9% | -1.58% (active) | 61.1 | 61.3% | 9.64% (active) | 73.1% | 79.3% | 8.86% (active) | 49.6%
O=C(CN1CCN(c2cc(=O)[nH]c3ccc(F)cc23)CC1)N(c1ccccc1)c1ccccc1 | 97.7% | 110% | 71.3% | 93.4 | 107% | 96.5% | 100% | 98% | 101% | 111%
C=CCSC1=NC2C(N(CC)C(=O)N2CC)N1/N=C/C=C/c1ccccc1OC (stereo not given) | 50.8% | 70.3% | 70.7% | 79.9 | 74.2% | 62.4% | 65.5% | 54.6% | 68.9% | 84.3%
CCCCSC1=C(Cl)CN(c2ccc(Cl)cc2)C1=O | 96.1% | 105% | 104% | 93.3 | 93.6% | 98.4% | 98.3% | 93.4% | 62.4% | 102%
CCN(CC)c1ccc(/C=N/NC(=O)c2ccc(NS(C)(=O)=O)cc2)c(O)c1 | 20.1% | 27.4% | 48.1% | 34.7 | 23.8% | 31.7% | 0.13% (active) | 0.285% (active) | 0.336% (active) | 23%
C#CCN(C)CCCOc1ccc(NC(=O)CCCCCCCCC(=O)NO)cc1Cl | 75% | 67.8% | 63.4% | 77.3 | 64.3% | 73.9% | 54.9% | 40.6% | 4.6% (active) | 77%
O=C(CCCCCCNC(=O)C(O)(O)C(F)(F)F)Nc1ccc(Br)cc1 | 20.8% | 2.18% (active) | 33.9% | 14.7 | -21.3% (active) | 31.6% | -68.3% (active) | -50% (active) | -75.2% (active) | 9.41% (active)
O=C(CSc1nnc(-c2ccc(Cl)cc2)n1-c1ccccc1)Nc1ccccc1Cl | 76.8% | 67.5% | 65.8% | 82.4 | 61.6% | 77.8% | 95.4% | 95.7% | 15% | 99.2%
CSc1ccc(/C(=N/N=C(N)N)c2ccc(F)cc2)cc1 | 6.59% (active) | 4.2% (active) | 44.2% | 25.7 | 11.2% | 20% | -11.3% (active) | 36.2% | 5.46% (active) | 60.9%
O=C(CCl)Nc1ccc(NC(=O)c2cc(Cl)ccc2O)c(Cl)c1 | 25.9% | 64.6% | 77.1% | 80 | 42.8% | 87.1% | 57.8% | 56.4% | -88.1% (active) | 88.5%
CC1=C(C)C(=O)C(Nc2cccc(C)c2)=C(Br)C1=O | 98.4% | 105% | 67.7% | 101 | 101% | 78.5% | 90.5% | 94.4% | 58.1% | 115%
COc1ccc2c(c1)c(-c1nn3cc(-c4ccncc4)nc3s1)cn2C | 60.7% | 79.2% | 29.6% | 86.1 | 83% | 71.2% | 86.3% | 68.7% | 65.9% | 114%
Cc1ccccc1Nc1nc(SC(C)C)nc(-c2ccccc2)c1C#N | 58.2% | 53.2% | 101% | 19.9 | 33.8% | 80.8% | 85.2% | 92.3% | 10.5% | 87.3%
CCOC(=O)c1c(NC(=O)c2cccc(C(F)(F)F)c2)sc2c1CCC(=O)C2 | 18.9% | 65.4% | 31.6% | 21.4 | 3.77% (active) | 3.56% (active) | 38% | 30.9% | 9.07% (active) | 89.2%
CCCN1C=C/C(=C\C(=O)n2ccc3ccccc32)c2ccccc21 | 80.3% | 74.7% | 90.8% | 94.5 | 90.3% | 73.7% | 82.1% | 68.9% | 78.7% | 90.6%
Cc1ccc(/C(N)=N/C(N)=N/c2nc3ccccc3s2)cc1 | 52.2% | 110% | 96.5% | 95.3 | 82% | 63.5% | 91% | 91.9% | -17% (active) | 116%
